Data published in PubChem BioAssay.
Active and inactive are the calls of the source.

Test: growth of efflux-deficient E. coli DRC39 – strain DRC39, OD650, 24 h, E. coli filamentation inducers, primary screen (AID 1178);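 also: growth measured as culture turbidity by optical density at 650 nm; test concentration not given here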
Settings: E. coli DRC39 acrAB, higher = more signal, called active from +8 up or from −8 down

z-score, inactive:
CC(C)C[C@@H]1NC(=O)[C@@H]2C[C@H](C(=O)NCc3ccc(F)cc3)[C@H](c3cccc(OCCO)c3)N2C1=O 1.46
C=CCC(OC(C)=O)[C@@H]1[C@@H](N(Cc2ccc(-c3ccccc3)cc2)C(=O)c2cccc3ccccc23)c2cc(OCCCO)ccc2N1C(=O)c1ccc(-c2ccccc2)cc1 (stereo partly drawn) 1.59
CCCC[C@H]1OB(O)C[C@H]2C1=C(COC)Cn1c(=O)n(-c3ccccc3)c(=O)n12 0.451
O=C1NC(=O)C2C1C=CC(C(O)c1cc(C(F)(F)F)cc(C(F)(F)F)c1)N2Nc1ccccn1 (stereo not drawn) -0.509
CC1CC/C=C\[C@H]2OC34C=CCN(Cc5ccccc5)C(=O)[C@H]3N(CCCO)C(=O)[C@@H]4C2C(=O)O1 (stereo partly drawn) 1.02
C=C(CC1([C@@H](NP(=O)(c2ccccc2)c2ccccc2)[C@H]2C[C@@H]2CCCC)CC1)c1ccccc1 -0.167
CC(C)N1C(=O)c2ccccc2[C@](C)(C(=O)NCCN2CCOCC2)[C@@H]1c1ccc(CO)cc1 -0.0268
[N-]=[N+]=NCc1ccccc1[C@@H]1OC(c2ccc(OCCCO)cc2)=N[C@]1(Cc1ccccc1)C(=O)NCC(O)CO (stereo partly drawn) -0.151
Cc1ccc(S[C@]2(C(=O)NCCCN(C)C)CC(=O)N(Cc3ccccc3C(F)(F)F)[C@@H]2c2ccc(CO)cc2)cc1 0.252
[N-]=[N+]=Nc1ccccc1[C@@H]1OC(c2ccc(OCCCO)cc2)=N[C@]1(Cc1ccccc1)C(=O)N1CCOCC1 0.266
Cc1nc2cc(Br)ccc2c(=O)o1 0.705
CC1CC/C=C\[C@H]2OC34C=CCN(C(C)(C)C)C(=O)[C@H]3N(C(C)CO)C(=O)[C@@H]4C2C(=O)O1 (stereo partly drawn) 0.606
C=CCOC(=O)[C@@H]1[C@H]2C(=O)O[C@H](c3ccccc3)[C@H](c3ccccc3)N2[C@H](c2ccc(OCCOC(=O)[C@H]3C[C@H]4C(=O)N5CCC[C@H]5C(=O)N4[C@H]3c3ccc(O)cc3)cc2)[C@@]12C(=O)Nc1ccc(I)cc12 0.0092
C=C(/C(=C/C[C@H](OC(C)=O)c1ccccc1OCCO)c1cnc2ccccc2c1)C(C)C -0.672
CCCCN1CC=CC23O[C@@H]4C=CCCOC(=O)C4[C@H]2C(=O)N(CCCCCCO)[C@@H]3C1=O (stereo partly drawn) 0.013
COc1ccc(C#Cc2ccc3c(c2)[C@]2(C(=O)N3)[C@H](C(=O)NC[C@H](O)c3ccccc3)[C@H]3C(=O)O[C@H](c4ccccc4)[C@H](c4ccccc4)N3[C@@H]2c2ccc(O)cc2)cc1 0.0945
O=C(c1ccccc1)N1C(=O)[C@]2(COC(c3ccc(OCCCO)cc3)=N2)Cc2ccccc21 0.107

Test: growth of efflux-deficient E. coli DRC39 – strain DRC39, OD650, 48 h, E. coli filamentation inducers, primary screen (AID 1179);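 also: screen aims at cell division blockers that make cells filament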
Settings: E. coli DRC39 delta-acrAB growth, higher = more signal, called active from +8 up or from −8 down

z-score, inactive:
C=CCN1C(=O)[C@@]2(Cc3ccccc31)N=C(c1ccc(OCCCO)cc1)O[C@H]2c1ccccc1 0.775
CC(C)C(O)C1C=CC2C(=O)N(c3ccccc3)C(=O)C2N1Nc1ccc([N+](=O)[O-])cc1 (stereo not drawn) -0.347
COC(=O)[C@H](Cc1ccccc1)N[C@@H](/C=C/C1CC1)[C@H](O)Cc1ccccc1 -0.181
O=C1O[C@H](c2ccccc2)[C@H](c2ccccc2)N2[C@H]1[C@@H](C(=O)N1CCCCCCC1)[C@]1(C(=O)Nc3ccc(C#CC4=CCCCC4)cc31)[C@H]2c1ccc(OCCO)cc1 0.286
CCOC(=O)C[C@H]1[C@H](OC(=O)c2ccc(C(=O)c3ccccc3)cc2)[C@@H](NC(=O)c2ccccc2)c2cc(OCCCO)ccc2N1C(=O)Cc1ccc(OC)cc1 0.419
COc1ccc([Si](C)(C)[C@H]2[C@H](CCO)O[C@@]3(C(=O)N(Cc4ccc(N(C=O)c5ccccc5)cc4)c4ccccc43)[C@@H]2C)cc1 -0.495
CC(C)c1ccc(NN2C(C(O)c3ccc(B(O)O)cc3)C=CC3C(=O)N(c4ccccc4)C(=O)C32)cc1 (stereo not drawn) -0.543
COc1ccc(CCNC(=O)[C@@]2(Sc3ccc(C)cc3)CC(=O)N(C3Cc4ccccc4C3)[C@@H]2c2ccc(CO)cc2I)cc1 -0.325
COCCOC(=O)N1C(=O)[C@@]2(c3ccccc31)[C@H](c1ccc(O)cc1)N1[C@H](c3ccccc3)[C@H](c3ccccc3)OC(=O)[C@H]1[C@@H]2C(=O)Nc1nc2ccccc2s1 1.37
C=C(C(=O)CC[C@@H](OC(=O)c1cccnc1)c1ccccc1OCCO)C(C)C 0.195
NCCCCCNC(=O)[C@@H]1C[C@@H]2C(=O)N[C@@H](Cc3ccccc3)C(=O)N2[C@@H]1c1ccc(O)cc1 -0.384
CCCCCCc1nc(-c2ccc(OC)nc2)cc2c1[Si](C(C)C)(C(C)C)O[C@H]2c1ccccc1 -0.0838
C[N+](C)(C)CCCCNC(=O)[C@@H]1C[C@@H]2C(=O)N[C@@H](Cc3ccccc3)C(=O)N2[C@@H]1c1cccc(OCCO)c1 1.31
COc1cc2c(cc1O)C(c1cccs1)N(C)CC2 (stereo not drawn) 0.597
C[C@@]1([C@@H](NC(=O)c2ccc(-c3ccccc3)cc2)c2ccc(Cl)cc2)C[C@H]1C1CCCCC1 -0.561
Cc1ccc(S[C@]2(C(=O)O)CC(=O)N(C(C)C)[C@@H]2c2ccc(CO)cc2I)cc1 1.42
CN1C(=O)C2C=CC(C(O)C3CC=CCC3)N(N(c3ccccc3)c3ccccc3)C2C1=O (stereo not drawn) 0.364
O=C1NC(=O)C2C1C=CC(C(O)c1cccs1)N2Nc1ccc(Cl)cc1Cl (stereo not drawn) -0.86
C=CCC(OC(C)=O)[C@@H]1[C@@H](N(Cc2ccc(-c3ccccc3)cc2)C(=O)Cc2ccc(OC)cc2)c2cc(OCCCO)ccc2N1C(=O)Cc1ccc2ccccc2c1 (stereo partly drawn) -0.851
CC(C)C[C@@H]1NC(=O)[C@@H]2C[C@H](C(=O)NCc3ccc(F)cc3)[C@H](c3cccc(OCCO)c3)N2C1=O 1.48
C=CCC(OC(C)=O)[C@@H]1[C@@H](N(Cc2ccc(-c3ccccc3)cc2)C(=O)c2cccc3ccccc23)c2cc(OCCCO)ccc2N1C(=O)c1ccc(-c2ccccc2)cc1 (stereo partly drawn) 0.734
CCCC[C@H]1OB(O)C[C@H]2C1=C(COC)Cn1c(=O)n(-c3ccccc3)c(=O)n12 0.452
O=C1NC(=O)C2C1C=CC(C(O)c1cc(C(F)(F)F)cc(C(F)(F)F)c1)N2Nc1ccccn1 (stereo not drawn) -1.42
CC1CC/C=C\[C@H]2OC34C=CCN(Cc5ccccc5)C(=O)[C@H]3N(CCCO)C(=O)[C@@H]4C2C(=O)O1 (stereo partly drawn) 0.568
C=C(CC1([C@@H](NP(=O)(c2ccccc2)c2ccccc2)[C@H]2C[C@@H]2CCCC)CC1)c1ccccc1 -0.821
CC(C)N1C(=O)c2ccccc2[C@](C)(C(=O)NCCN2CCOCC2)[C@@H]1c1ccc(CO)cc1 -0.582
[N-]=[N+]=NCc1ccccc1[C@@H]1OC(c2ccc(OCCCO)cc2)=N[C@]1(Cc1ccccc1)C(=O)NCC(O)CO (stereo partly drawn) -0.465
Cc1ccc(S[C@]2(C(=O)NCCCN(C)C)CC(=O)N(Cc3ccccc3C(F)(F)F)[C@@H]2c2ccc(CO)cc2)cc1 0.164
[N-]=[N+]=Nc1ccccc1[C@@H]1OC(c2ccc(OCCCO)cc2)=N[C@]1(Cc1ccccc1)C(=O)N1CCOCC1 -0.412
Cc1nc2cc(Br)ccc2c(=O)o1 1.42
CC1CC/C=C\[C@H]2OC34C=CCN(C(C)(C)C)C(=O)[C@H]3N(C(C)CO)C(=O)[C@@H]4C2C(=O)O1 (stereo partly drawn) 0.771
C=CCOC(=O)[C@@H]1[C@H]2C(=O)O[C@H](c3ccccc3)[C@H](c3ccccc3)N2[C@H](c2ccc(OCCOC(=O)[C@H]3C[C@H]4C(=O)N5CCC[C@H]5C(=O)N4[C@H]3c3ccc(O)cc3)cc2)[C@@]12C(=O)Nc1ccc(I)cc12 -0.743
C=C(/C(=C/C[C@H](OC(C)=O)c1ccccc1OCCO)c1cnc2ccccc2c1)C(C)C -0.622
CCCCN1CC=CC23O[C@@H]4C=CCCOC(=O)C4[C@H]2C(=O)N(CCCCCCO)[C@@H]3C1=O (stereo partly drawn) 0.383
COc1ccc(C#Cc2ccc3c(c2)[C@]2(C(=O)N3)[C@H](C(=O)NC[C@H](O)c3ccccc3)[C@H]3C(=O)O[C@H](c4ccccc4)[C@H](c4ccccc4)N3[C@@H]2c2ccc(O)cc2)cc1 0.51
O=C(c1ccccc1)N1C(=O)[C@]2(COC(c3ccc(OCCCO)cc3)=N2)Cc2ccccc21 -0.26
